Bioassay records deposited in PubChem by National Center for Advancing Translational Sciences (NCATS).
HT1080 IDH1KD tx: qHTS for induction of synthetic lethality in tumor cells producing 2HG: qHTS for the HT-1080-IDH1KD cell line; HT-1080 IDH1 knockdown viability, ATP luminescence, 48 h; Potency, µM (top dose mostly 46.1 µM), inactives show at the highest dose activity, negative = toxicity, hits mostly cytotoxic; hit rate 2% among 360,000; AID 686971, 2013;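 note: potency is the fitted concentration of half-maximal effect; 0% = DMSO wells and -100% = cell-free medium wells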
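After a 2 h attachment period, IDH1KD HT-1080 cells took pin-transferred compound for 48 h at 37 °C; ATP-based luminescence after 10 min room-temperature reagent incubation reported viability.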
IL1B secr inh: qHTS for Inhibitors of Inflammasome Signaling: IL-1-beta AlphaLISA Primary Screen | THP-1 LPS/ATP IL-1B secretion, AlphaLISA, 16 h; hits give low values | AID 743279, 2014 | hit rate 4.7% among 360,000 | activity change, % at 57.5 µM; in the data active = activity change below about -50%; inconclusive = mostly about -30% to -49%
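Secreted IL-1B measured by AlphaLISA bead assay after 16 h compound exposure of THP-1 cells; compounds (final up to 57.5 uM) added 1 h before LPS (250 ng/mL) and ATP (1.25 mM) stimulation; lower signal means less secretion.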
ALOX12 inh: Primary qHTS assay for inhibitors of human arachidonate 12S-lipoxygenase (ALOX12): Round 2; purified 12hLO, xylenol orange hydroperoxide absorbance; Potency, µM (highest dose often 108 µM), without a hit: at the top dose activity change, negative = inhibition, usual class: inhibitors; Polyunsaturated fatty acid lipoxygenase ALOX12 (Homo sapiens), P18054; AID 1671190, 2021; hit rate 1.1% among 580,000; note: potency is the fitted concentration of half-maximal effect
Target sequence (P18054 whole entry, looked up): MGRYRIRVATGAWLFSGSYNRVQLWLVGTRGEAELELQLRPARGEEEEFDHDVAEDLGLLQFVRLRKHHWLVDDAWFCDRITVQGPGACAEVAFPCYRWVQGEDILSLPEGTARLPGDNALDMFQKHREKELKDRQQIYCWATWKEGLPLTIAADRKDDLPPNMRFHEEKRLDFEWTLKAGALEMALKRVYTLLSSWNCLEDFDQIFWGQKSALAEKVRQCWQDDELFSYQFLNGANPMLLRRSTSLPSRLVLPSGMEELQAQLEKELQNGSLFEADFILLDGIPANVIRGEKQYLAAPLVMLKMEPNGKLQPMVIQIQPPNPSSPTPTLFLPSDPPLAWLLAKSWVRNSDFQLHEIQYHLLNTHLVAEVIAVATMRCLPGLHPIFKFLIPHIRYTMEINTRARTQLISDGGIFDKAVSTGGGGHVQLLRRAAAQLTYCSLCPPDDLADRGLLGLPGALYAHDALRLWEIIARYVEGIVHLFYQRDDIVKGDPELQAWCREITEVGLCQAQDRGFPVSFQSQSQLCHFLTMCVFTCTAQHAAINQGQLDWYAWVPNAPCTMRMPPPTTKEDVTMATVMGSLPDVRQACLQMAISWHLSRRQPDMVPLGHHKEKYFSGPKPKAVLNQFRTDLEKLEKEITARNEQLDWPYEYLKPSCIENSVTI
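Hydroperoxide product was detected by ferrous iron/xylenol orange as the 573 to 405 nm absorbance ratio. Arachidonic acid at 40 uM (final) was turned over for 30 min at room temperature by 150 nM human 12hLO, pH 7.0 Hepes buffer, after 15 min compound preincubation.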
TDP1 cell CPT: qHTS for Inhibitors of human tyrosyl-DNA phosphodiesterase 1 (TDP1): qHTS in cells in presence of CPT; chicken DT40 Tdp1-/-;hTDP1 cells + 20 nM CPT, ATP luminescence, 48 h; Potency, µM (top dose mostly 46.2 µM), for inactives: top-dose activity change, negative = growth inhibition, actives largely listed as inhibitors; hit rate 12% among 420,000; note: potency is the fitted concentration of half-maximal effect; nearly all actives have a fitted effect of over 55% in size
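Chicken DT40 Tdp1-/- cells stably complemented with human TDP1 were seeded at 400 cells/well in medium containing 20 nM camptothecin, exposed to pin-transferred compounds, and grown at 37 °C for at least 48 hr. Viability was read as ATP luminescence.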
HT1080NT lethal: qHTS for induction of synthetic lethality in tumor cells producing 2HG: qHTS for the HT-1080-NT fibrosarcoma cell line; AID 686970, 2013; HT-1080-NT fibrosarcoma viability, CellTiter-Glo ATP luminescence, 48 h; hit rate 1.6% among 360,000; Potency, µM (highest dose often 46.1 µM), for inactives: at the highest dose activity, negative = less viability, actives largely listed as cytotoxic;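 note: NT is the 2HG producing partner of a matched IDH1 knockdown line; potency is the fitted concentration of half-maximal effect; 0% = DMSO-treated cells and -100% = media-only wells without cells; nearly all actives have a fitted effect of over 55% in size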
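HT-1080-NT; 750 cells/well; 5% FBS RPMI; 48 h compound, 37 degrees C; CellTiter-Glo luminescence; curve fitting and curve-class assignment.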
TDP1 cell noCPT: qHTS for Inhibitors of human tyrosyl-DNA phosphodiesterase 1 (TDP1): qHTS in cells in absence of CPT | hit rate 15% among 420,000 | DT40 Tdp1-/- hTDP1 cells, no CPT, ATP luminescence, 48 h | Potency, µM (highest dose often 46.2 µM), inactives show at the highest dose activity change, negative = growth inhibition, hits mostly inhibitors | AID 686978, 2013; note: potency is the fitted concentration of half-maximal effect; nearly all actives have a fitted effect of over 55% in size
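Luminescent ATP content (CellTiter-Glo) served as the growth readout. Knockout chicken DT40 cells expressing human TDP1 were exposed to compounds without camptothecin for a minimum 48 hr at 37 °C.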
The depositor's hits bear a star; i = inactive; ? = inconclusive; . = no result shown; [ ] = remark or other dose. Many of the other results were omitted from the sample, so hits are more common in it than they were. Unless noted, calls come from the whole dose curve; as a rule, active = well fitted curve in the direction sought with a large enough effect; inconclusive = small, poorly fitted or top-dose-only effect, or another doubt; inactive = no such curve, though single readings can be large; an effect the other way counts as inactive or inconclusive. Unless noted, % is set by controls: 0 for no effect and ±100 for the full control effect.

SMILES	HT1080 IDH1KD tx	IL1B secr inh	ALOX12 inh	TDP1 cell CPT	HT1080NT lethal	TDP1 cell noCPT
COc1cc(/C=N/n2cc(-c3ccccc3)[nH]c2=S)cc(OC)c1O	11%	60	13µM*	?	?	?
COc1ccc2[nH]c(C)c(CCNC(=S)Nc3ccccc3OC)c2c1	14%	-13	?	18µM*	-1%	23µM*
CN(Cc1ccccc1)C(=O)C1(C)CCN1C(=O)Cc1ccc(Cl)cc1Cl (stereo unspecified)	6%	6	-23%	?	5%	?
CCOC(=O)N1CCN(S(=O)(=O)c2ccc(C)cc2)C1c1ccc(OC)cc1 (stereo unspecified)	-16%	3	-22%	?	6%	?
O=C(NCC1CCCO1)c1cccc(Oc2ccc([N+](=O)[O-])cc2Cl)c1 (stereo unspecified)	-5%	6	-9%	?	-7%	21µM*
Cc1ccc(Cl)cc1N1CCN(C(=O)C2CCN(S(=O)(=O)c3cnc[nH]3)CC2)CC1	15%	-4	0%	?	11%	?
CN=c1scc(-c2ccccc2F)n1/N=C/c1ccc(O)c(O)c1O	?	-14	35µM*	13µM*	-21%	12µM*
COC(=O)Cc1ccc(NC(=S)NCc2ccc(S(N)(=O)=O)cc2)cc1	-3%	45	-8%	21µM*	-1%	-17%
Oc1ccc(Cl)cc1C=Nc1ccc(Br)cc1	-29%	16	-2%	-5%	?	-29%
CCCc1cc(-c2ccc(O)c(OCC)c2)c(C#N)c(N)n1	?	4	?	-26%	-17%	?
Nc1c(C(=O)NC2CC2)c2nc3ccccc3nc2n1-c1ccc2c(c1)OCO2	-3%	-51*	0%	?	-2%	?
O=C(c1cccs1)N1CCCN(c2cc(-c3ccc(Cl)cc3)[nH]n2)CC1	.	.	14%	.	.	.
CC1=NOC(=O)/C1=C\c1ccc(-c2ccc(Br)cc2)o1	?	-99*	45µM*	13µM*	?	12µM*
COc1ccc(-c2cc(C3CCN(C(=O)OC(C)(C)C)CC3)[nH]n2)cc1	-10%	-84*	-1%	?	-7%	?
Clc1ccc(-c2csc3ncnc(N4CCc5ccccc5C4)c23)cc1	-10%	20	-12%	?	-3%	21µM*
COC(=O)C(C)N1C(=O)S/C(=C/c2cc(C)n(-c3ccccn3)c2C)C1=O (stereo unspecified)	1%	26	?	?	2%	16µM*
COc1cccc(NC(=O)Nc2nnc(Cc3ccccc3F)s2)c1	?	17	?	?	-29%	23µM*
CCN1CCN(C(c2cccc(OC)c2)c2sc3nc(C)nn3c2O)CC1 (stereo unspecified)	15%	-8	-15%	16%	19%	-10%
CCN(CCNC(=O)c1ccc(CSc2nc3ccncc3[nH]2)cc1)c1ccccc1	5%	36	3%[57.4 µM]	-1%	0%	-10%
Clc1ccccc1-c1nccc(-n2ccnc2)n1	.	.	?	4%	.	-1%
CN(Cc1ccccc1)C(=O)c1ccc(Cc2cn(C)c3ccccc23)nc1	.	.	-26%	.	.	.
CC(C)(C)c1ccc(/C=C/C(=O)Nc2ccncc2)cc1	?	?	0%	10µM*	?	7.3µM*
O=C(CCn1c(=O)c2cccn2c2cccnc21)N1CCN(c2ccc(F)cc2)CC1	.	.	-18%	15µM*	.	16µM*
O=C(c1ccc(CS(=O)(=O)c2c(Cl)cccc2Cl)o1)N1CCN(c2ccccc2)CC1	.	.	-3%	?	.	15µM*
CCc1c(C)nc2cc(-c3ccc(OC)c(OC)c3)nn2c1NCC1CC1	-15%	-94*	-11%	13µM*	-10%	16µM*
C=CCNC(=S)Nc1ccc(Br)cc1	.	.	-27%	.	.	.
C#CCN(C[C@@H]1[C@@H](OC(=O)NCc2ccc(OC)c(OC)c2)[C@@H](OC(=O)NCc2ccc(OC)c(OC)c2)CN(C(=O)OC(C)C)N1C(=O)OC(C)C)S(=O)(=O)c1ccc(C)cc1	-9%	?	-6%	12µM*	1%	9.2µM*
